Hits are enriched below; roughly 3% of the tested compounds scored in any of these assays.
SENP6 block: SENP6 protease inhibition | AID 2599 | inhibition, % at 10 µM | hit rate 1.8% among 330,000 | Q9GZR1 | Recombinant SENP6 catalytic domain, aminoluciferin luminescence;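 active = inhibition above about 50% at the single tested dose, limit read from the data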
SENP7 block: SENP7 protease inhibition | inhibition, % at 5 µM | recombinant SENP7, Z-RLRGG-aminoluciferin luminescence, 40 min | hit rate 1.5% among 330,000;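 active = inhibition above about 50% at the single test dose, limit read from the data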
Target sequence (Q9BQF6 706-1050 limits assumed): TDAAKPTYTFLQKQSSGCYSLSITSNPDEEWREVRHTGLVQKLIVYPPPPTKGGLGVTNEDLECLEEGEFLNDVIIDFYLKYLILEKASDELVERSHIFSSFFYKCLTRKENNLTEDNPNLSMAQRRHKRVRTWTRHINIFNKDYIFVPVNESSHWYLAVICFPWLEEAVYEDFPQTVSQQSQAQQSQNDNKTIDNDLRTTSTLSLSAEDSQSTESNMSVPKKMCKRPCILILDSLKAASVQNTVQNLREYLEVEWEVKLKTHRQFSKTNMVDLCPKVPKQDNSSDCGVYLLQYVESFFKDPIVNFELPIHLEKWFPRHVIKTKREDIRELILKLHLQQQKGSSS
PPC-1+TRAIL kill: PPC-1 cancer cell killing with TRAIL present | cell killing (% activity), % at 4 µM or 5 µM | PPC-1 cells + TRAIL, ATPLite viability luminescence | hit rate 0.41% among 220,000;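 active = cell killing above 50% in the first pass at 4 µM, then a duplicate retest at 5 µM averaging 50% or more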
SENP8 block-1: SENP8 (human) protease inhibition | inhibition, % at 20 µM | Q96LD8 | hit rate 0.64% among 360,000 | recombinant SENP8, Nedd8 substrate fluorescence; in the data active = inhibition mostly above about 40%, no sharp cut-off; inactive = mostly below about 27%
Target sequence (Q96LD8 whole entry, looked up): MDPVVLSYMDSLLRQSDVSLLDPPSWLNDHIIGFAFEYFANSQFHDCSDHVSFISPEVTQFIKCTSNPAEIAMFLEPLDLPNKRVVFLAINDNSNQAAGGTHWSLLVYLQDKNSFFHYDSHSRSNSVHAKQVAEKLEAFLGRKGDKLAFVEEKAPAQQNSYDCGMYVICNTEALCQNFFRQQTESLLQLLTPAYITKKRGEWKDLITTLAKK
TRAIL sens C8: sensitizes caspase-8 expressing cells to TRAIL | AID 624354 | NB7+C8 cells + TRAIL, ATPlite viability luminescence | inhibition (viability loss, TRAIL sensitization), % at 10 µM | hit rate 1% among 360,000;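 active = compounds causing at least 50% loss of cell viability in the single-dose screen, relative to plate controls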
SENP8 block-2: inhibitors of human SENP8 protease. purified SENP8, Z-RLRGG-aminoluciferin cleavage, luminescence. inhibition, % at 10 µM. hit rate 1.2% among 330,000; in the data active = inhibition above about 50%
PPC1 cytotox: PPC-1 cell cytotoxicity | shares compounds with PPC-1+TRAIL kill | PPC-1 viability, ATPlite luminescence, overnight | cytotoxicity, % at 5 µM | hit rate 50% among 1,200;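 active = reconfirmed compounds whose average cytotoxicity reaches 50% or more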
A number is an active result.

`Cc1ccccc1C(=O)N1CCC(C(=O)NN2C(=O)NC3(CCCCC3)C2=O)CC1` gave SENP6 block inactive, SENP7 block inactive, SENP8 block-1 inactive, TRAIL sens C8 inactive and SENP8 block-2 inactive.
Screening COc1ccc(N2CCN(C(=O)c3cccc(NC(=O)c4ccco4)c3)CC2)cc1 returned SENP6 block inactive, SENP7 block inactive, SENP8 block-1 inactive, TRAIL sens C8 inactive and SENP8 block-2 inactive.
For Cc1nc2nc(-c3cccs3)cn2nc1C the results were SENP6 block inactive, SENP7 block inactive, PPC-1+TRAIL kill inactive, SENP8 block-1 inactive, TRAIL sens C8 inactive and SENP8 block-2 inactive.
`COc1ccccc1C(=O)C1CCCN(C(=O)CN2CCCCC2=O)C1` (centres undefined) gave SENP6 block inactive, SENP7 block inactive, PPC-1+TRAIL kill inactive, SENP8 block-1 inactive, TRAIL sens C8 inactive and SENP8 block-2 inactive.
`COC(=O)c1csc(S(=O)(=O)N2CCOCC2)c1OC` gave SENP6 block inactive, SENP7 block inactive, SENP8 block-1 inactive, TRAIL sens C8 inactive and SENP8 block-2 inactive.
Screening CC(C)n1nc(C(=O)Nc2cccc(S(=O)(=O)N3CCOCC3)c2)c2ccccc2c1=O returned SENP6 block inactive, SENP7 block inactive, SENP8 block-1 inactive, TRAIL sens C8 inactive and SENP8 block-2 inactive.
Screening COc1ccc(-c2nsc(C(=O)N(c3ccc(F)cc3)C(C(=O)NC3CCCC3)c3ccc(OC)cc3)c2N)cc1 (centres undefined) returned SENP6 block inactive, SENP7 block inactive, PPC-1+TRAIL kill inactive, SENP8 block-1 inactive, TRAIL sens C8 inactive, SENP8 block-2 inactive and PPC1 cytotox inactive.
`CCOC(=O)Cc1csc(NC(=O)/C=C/c2ccco2)n1` gave SENP6 block inactive, SENP7 block inactive, PPC-1+TRAIL kill inactive, SENP8 block-1 inactive, TRAIL sens C8 inactive and SENP8 block-2 inactive.
Screening C/C(CC(=O)Nc1ccccn1)=N\NC(=O)c1cnccn1 returned SENP6 block inactive, SENP7 block inactive, PPC-1+TRAIL kill inactive, SENP8 block-1 inactive, TRAIL sens C8 inactive and SENP8 block-2 inactive.
For CCOC(=O)c1c(N2CCN(c3ccccc3)CC2)cc(C)nc1C the results were SENP6 block inactive, SENP7 block inactive, SENP8 block-1 inactive, TRAIL sens C8 inactive and SENP8 block-2 inactive.
COc1ccccc1C(=O)NCCCNC(=O)c1cccnc1 was read as SENP6 block inactive, SENP7 block inactive, SENP8 block-1 inactive, TRAIL sens C8 inactive and SENP8 block-2 inactive.
Screening COc1ccc(CN2CC[C@@H]3CN(C(C)=O)[C@H](c4ccccc4Br)C[C@@H]32)cc1 returned SENP8 block-1 inactive and TRAIL sens C8 inactive.
`CCOC(=O)Cc1cc(-c2ccc(F)cc2)nc2ccc3ccccc3c12` gave PPC-1+TRAIL kill inactive, SENP8 block-1 inactive and TRAIL sens C8 inactive.
`CC(=O)Nc1ccc(NS(=O)(=O)c2ccccc2)c2ccccc12` gave SENP6 block inactive, SENP7 block inactive, SENP8 block-1 inactive, TRAIL sens C8 inactive and SENP8 block-2 inactive.
For Cc1c(Cl)ccc2c(C(=O)O)cc(-c3ccccc3)nc12 the results were SENP6 block inactive, SENP7 block inactive, PPC-1+TRAIL kill inactive, SENP8 block-1 inactive, TRAIL sens C8 inactive, SENP8 block-2 inactive and PPC1 cytotox inactive.
For CCc1cccc2c(C(=O)C(F)(F)F)cn(CC(=O)N3CCOCC3)c12 the results were SENP6 block inactive, SENP7 block inactive, PPC-1+TRAIL kill inactive, SENP8 block-1 inactive, TRAIL sens C8 inactive and SENP8 block-2 inactive.
COc1ccc(OC)c(-n2c(N)c(C(=O)NCC3CCCO3)c3nc4ccccc4nc32)c1 (centres undefined) was read as PPC-1+TRAIL kill inactive, SENP8 block-1 inactive and TRAIL sens C8 inactive.
`CCC(=O)NC(c1cccs1)c1ccc2cccnc2c1O` (centres undefined) gave SENP6 block inactive, SENP7 block inactive, PPC-1+TRAIL kill inactive, SENP8 block-1 inactive, TRAIL sens C8 inactive, SENP8 block-2 inactive and PPC1 cytotox inactive.
For O=C1c2cc3c(cc2CCC1c1ccc2c(c1)OCO2)OCO3 (centres undefined) the results were SENP8 block-1 inactive and TRAIL sens C8 inactive.
COc1ccccc1-[n+]1c(C)cc(/C=C2\Sc3ccccc3N2C)cc1C was read as SENP6 block inactive, SENP7 block inactive, PPC-1+TRAIL kill 82.3, SENP8 block-1 inactive, TRAIL sens C8 84.3, SENP8 block-2 inactive and PPC1 cytotox 81.6.
For Cc1ccc(S(=O)(=O)N(C)C[C@@H]2OCc3cnnn3CCCC(=O)N([C@@H](C)CO)C[C@H]2C)cc1 the results were SENP8 block-1 inactive and TRAIL sens C8 inactive.
For Cc1ccc(C(=O)NCCn2c(N)c(C#N)c3nc4ccccc4nc32)cc1 the results were SENP6 block inactive, SENP7 block inactive, PPC-1+TRAIL kill 73.1, SENP8 block-1 inactive, TRAIL sens C8 inactive and SENP8 block-2 inactive.
Screening Cc1cccc(-c2n[nH]nc2C2=CC(=O)CC(C)(C)C2)c1 returned SENP8 block-1 inactive and TRAIL sens C8 inactive.
CCN(CC)CCNC(=O)CNC(=O)c1nn(-c2ccc(OC)cc2OC)c(=O)c2ccccc12 was read as SENP6 block inactive, SENP7 block inactive, SENP8 block-1 inactive, TRAIL sens C8 inactive and SENP8 block-2 inactive.
Screening COc1cccc(C(=O)CN(C(=O)c2ccc(Cl)c(Cl)c2)N2C(=O)C3CCCCC3C2=O)c1 (centres undefined) returned SENP6 block inactive, SENP7 block inactive, PPC-1+TRAIL kill inactive, SENP8 block-1 inactive, TRAIL sens C8 inactive, SENP8 block-2 inactive and PPC1 cytotox inactive.
CC(=O)Nc1nc(-c2ccc(Cl)cc2)ns1 was read as SENP6 block 55, SENP7 block inactive, PPC-1+TRAIL kill inactive, SENP8 block-1 inactive, TRAIL sens C8 inactive and SENP8 block-2 inactive.
O=C(NNc1ccc([N+](=O)[O-])cc1[N+](=O)[O-])C1C2CCCCC21 (centres undefined) was read as SENP6 block inactive, SENP7 block inactive, PPC-1+TRAIL kill inactive, SENP8 block-1 inactive, TRAIL sens C8 inactive and SENP8 block-2 inactive.
Screening CC(=O)Nc1sc2c(c1-c1nc3ccccc3s1)CCN(C(C)C)C2 returned SENP6 block inactive, SENP7 block inactive, PPC-1+TRAIL kill inactive, SENP8 block-1 inactive, TRAIL sens C8 53.7, SENP8 block-2 inactive and PPC1 cytotox inactive.
`O=C(Nc1ccccc1O)c1ccc(NC(=O)C2CC2)cc1` gave SENP6 block inactive, SENP7 block inactive, SENP8 block-1 inactive, TRAIL sens C8 inactive and SENP8 block-2 inactive.
CCOC(=O)C1=C2N(C)c3ccccc3N2CCC1=O was read as SENP6 block inactive, SENP7 block inactive, PPC-1+TRAIL kill inactive, SENP8 block-1 inactive, TRAIL sens C8 inactive, SENP8 block-2 inactive and PPC1 cytotox inactive.
